According to PubChem BioAssay AID1159580 (chemical genetic matrix, 2015):
In all, about 5,500 compounds went through this assay and about 2,000 (36%) were called active. Another 18% or so got no clear call; they are omitted. Rule as the data show it: active = normalized growth mostly below about 0.91 (no sharp cut-off); inconclusive = no clear call, values can overlap the other calls; inactive = mostly above about 0.92. Some of the results follow.

Assay: chemical genetic growth profiling, strain panel (AID 1159580);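 also: tested at 20 µM; growth read once vehicle control cultures reached saturation at 30 °C; 1 = growth at the plate median or of vehicle wells; lower values mean less growth of the strain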
Conditions: growth OD

Measured: normalized growth

CC1=CCc2c(cc3oc(C)cc(=O)c3c2O)OC1
inactive: S. cerevisiae deletion strains, locus YJR075W, strain HOC1, hits give low values 0.926 | S. cerevisiae deletion strains, locus YKL009W, strain mrt4, hits give low values 0.912 | S. cerevisiae deletion strains, locus YKL068W, hits give low values 0.974 | S. cerevisiae deletion strains, locus YKL160W, strain elf1, hits give low values 0.978 | S. cerevisiae deletion strains, locus YKR026C, strain gcn3, hits give low values 0.951 | S. cerevisiae deletion strains, locus YKR091W, strain srl3, hits give low values 0.977 | S. cerevisiae deletion strains, locus YLL001W, strain dnm1, hits give low values 0.968 | S. cerevisiae deletion strains, locus YLL026W, hits give low values 0.97 | S. cerevisiae deletion strains, locus YLL041C, strain sdh2, hits give low values 0.972 | S. cerevisiae deletion strains, locus YLR027C, strain aat2, hits give low values 0.984 | S. cerevisiae deletion strains, locus YLR039C, strain RIC1, hits give low values 0.766 | S. cerevisiae deletion strains, locus YLR058C, strain SHM2, hits give low values 0.923 | S. cerevisiae deletion strains, locus YLR102C, strain apc9, hits give low values 0.97 | S. cerevisiae deletion strains, locus YLR113W, strain HOG1, hits give low values 0.931 | S. cerevisiae deletion strains, locus YLR221C, strain rsa3, hits give low values 0.944 | S. cerevisiae deletion strains, locus YLR258W, strain gsy2, hits give low values 0.95 | S. cerevisiae deletion strains, locus YLR262C, strain YPT6 (second series), hits give low values 0.883 | S. cerevisiae deletion strains, locus YLR262C, strain YPT6, hits give low values 0.772 | S. cerevisiae deletion strains, locus YLR320W, strain mms22, hits give low values 0.932 | S. cerevisiae deletion strains, locus YLR330W, strain CHS5, hits give low values 0.944 | S. cerevisiae deletion strains, locus YLR342W, strain FKS1, hits give low values 1 | S. cerevisiae deletion strains, locus YLR357W, strain rsc2, hits give low values 1.01 | S. cerevisiae deletion strains, locus YLR370C, strain arc18, hits give low values 0.998 | S. cerevisiae deletion strains, locus YLR371W, strain rom2, hits give low values 0.916 | S. cerevisiae deletion strains, locus YLR384C, strain iki3, hits give low values 0.988 | S. cerevisiae deletion strains, locus YML016C, strain PPZ1, hits give low values 0.953 | S. cerevisiae deletion strains, locus YML032C, strain rad52, hits give low values 0.917 | S. cerevisiae deletion strains, locus YML120C, strain ndi1, hits give low values 0.957 | S. cerevisiae deletion strains, locus YML124C, strain tub3, hits give low values 0.966 | S. cerevisiae deletion strains, locus YMR058W, strain fet3, hits give low values 0.936 | S. cerevisiae deletion strains, locus YMR078C, strain ctf18, hits give low values 0.956 | S. cerevisiae deletion strains, locus YMR125W, strain sto1, hits give low values 0.975 | S. cerevisiae deletion strains, locus YMR129W, hits give low values 0.967 | S. cerevisiae deletion strains, locus YMR205C, strain PFK2, hits give low values 0.971 | S. cerevisiae deletion strains, locus YMR231W, strain pep5, hits give low values 0.998 | S. cerevisiae deletion strains, locus YMR307W, strain GAS1, hits give low values 0.733 | S. cerevisiae deletion strains, locus YNL071W, strain lat1, hits give low values 0.979 | S. cerevisiae deletion strains, locus YNL128W, strain TEP1, hits give low values 0.881 | S. cerevisiae deletion strains, locus YNL183C, strain NPR1, hits give low values 0.92 | S. cerevisiae deletion strains, locus YNL209W, strain ssb2, hits give low values 1.01 | S. cerevisiae deletion strains, locus YNL248C, strain rpa49, hits give low values 0.971 | S. cerevisiae deletion strains, locus YNL250W, strain rad50, hits give low values 0.971 | S. cerevisiae deletion strains, locus YNL271C, strain bni1, hits give low values 0.959 | S. cerevisiae deletion strains, locus YNL298W, strain CLA4, hits give low values 0.925 | S. cerevisiae deletion strains, locus YNL322C, strain KRE1 (second series), hits give low values 0.984 | S. cerevisiae deletion strains, locus YNL322C, strain KRE1, hits give low values 0.94 | S. cerevisiae deletion strains, locus YNR049C, strain mso1, hits give low values 0.981 | S. cerevisiae deletion strains, locus YNR052C, strain pop2, hits give low values 0.973 | S. cerevisiae deletion strains, locus YOL006C, strain TOP1, hits give low values 0.554 | S. cerevisiae deletion strains, locus YOL012C, strain htz1 1.55 | S. cerevisiae deletion strains, locus YOR001W, strain rrp6, hits give low values 0.969 | S. cerevisiae deletion strains, locus YOR061W, strain CKA2, hits give low values 0.972 | S. cerevisiae deletion strains, locus YOR069W, strain VPS5, hits give low values 0.973 | S. cerevisiae deletion strains, locus YOR070C, strain gyp1, hits give low values 0.965 | S. cerevisiae deletion strains, locus YOR080W, strain dia2, hits give low values 0.986 | S. cerevisiae deletion strains, locus YOR083W, strain WHI5, hits give low values 0.951 | S. cerevisiae deletion strains, locus YOR106W, strain vam3, hits give low values 0.945 | S. cerevisiae deletion strains, locus YOR136W, strain idh2, hits give low values 0.963 | S. cerevisiae deletion strains, locus YOR144C, strain elg1, hits give low values 0.979 | S. cerevisiae deletion strains, locus YOR231W, strain MKK1, hits give low values 0.958 | S. cerevisiae deletion strains, locus YOR265W, strain rbl2, hits give low values 0.983 | S. cerevisiae deletion strains, locus YOR290C, strain snf2, hits give low values 0.979 | S. cerevisiae deletion strains, locus YOR316C, strain cot1, hits give low values 0.974 | S. cerevisiae deletion strains, locus YPL051W, strain arl3, hits give low values 0.976 | S. cerevisiae deletion strains, locus YPL078C, strain atp4, hits give low values 0.926 | S. cerevisiae deletion strains, locus YPL106C, strain sse1, hits give low values 0.952 | S. cerevisiae deletion strains, locus YPL240C, strain hsp82, hits give low values 0.97 | S. cerevisiae deletion strains, locus YPL241C, strain CIN2, hits give low values 0.973 | S. cerevisiae deletion strains, locus YPL256C, strain CLN2, hits give low values 0.99 | S. cerevisiae deletion strains, locus YPR119W, strain clb2, hits give low values 0.956 | S. cerevisiae deletion strains, locus YPR141C, strain kar3, hits give low values 0.972 | S. cerevisiae deletion strains, locus YPR163C, strain tif3, hits give low values 0.921 | S. cerevisiae deletion strains, locus YPR167C, strain met16, hits give low values 0.963
active: S. cerevisiae deletion strains, locus YKL085W, strain MDH1 (second series), hits give low values 0.903 | S. cerevisiae deletion strains, locus YKL085W, strain MDH1, hits give low values 0.903 | S. cerevisiae deletion strains, locus YKL190W, strain CNB1, hits give low values 0.902 | S. cerevisiae deletion strains, locus YKR001C, strain vps1, hits give low values 0.759 | S. cerevisiae deletion strains, locus YLR268W, strain sec22, hits give low values 0.869 | S. cerevisiae deletion strains, locus YLR342W, strain FKS1 (second series), hits give low values 0.792 | S. cerevisiae deletion strains, locus YLR418C, strain cdc73, hits give low values 0.639 | S. cerevisiae deletion strains, locus YMR223W, strain ubp8, hits give low values 0.902 | S. cerevisiae deletion strains, locus YMR263W, strain SAP30, hits give low values 0.865 | S. cerevisiae deletion strains, locus YNL067W, strain RPL9B, hits give low values 0.844 | S. cerevisiae deletion strains, locus YNL153C, strain GIM3, hits give low values 0.858 | S. cerevisiae deletion strains, locus YNL233W, strain BNI4, hits give low values 0.807 | S. cerevisiae deletion strains, locus YNL307C, strain MCK1, hits give low values 0.651 | S. cerevisiae deletion strains, locus YOL147C, strain pex11, hits give low values 0.922 | S. cerevisiae deletion strains, locus YOR184W, strain ser1, hits give low values 0.782 | S. cerevisiae deletion strains, locus YOR270C, strain vph1, hits give low values 0.683 | S. cerevisiae deletion strains, locus YPL055C, strain LGE1, hits give low values 0.716 | S. cerevisiae deletion strains, strain wtn01, hits give low values 0.843 | S. cerevisiae strains, strain wild type, hits give low values 0.878
